# A selection: hits, their analogues and other compounds. The true share with any hit is near 2.4%.
# CHRM1 PAM: human CHRM1 positive allosteric modulation; CHO-K1 hM1, Fluo-8 calcium fluorescence, ACh EC20; 0% = ACh EC20, 100% = maximal ACh; activation, % at 3 µM; 360,000 compounds, 0.088% hits; AID 588819; in the data active = activation above about 19%, passing the limit was not always enough
# Target sequence (P11229 whole entry, looked up): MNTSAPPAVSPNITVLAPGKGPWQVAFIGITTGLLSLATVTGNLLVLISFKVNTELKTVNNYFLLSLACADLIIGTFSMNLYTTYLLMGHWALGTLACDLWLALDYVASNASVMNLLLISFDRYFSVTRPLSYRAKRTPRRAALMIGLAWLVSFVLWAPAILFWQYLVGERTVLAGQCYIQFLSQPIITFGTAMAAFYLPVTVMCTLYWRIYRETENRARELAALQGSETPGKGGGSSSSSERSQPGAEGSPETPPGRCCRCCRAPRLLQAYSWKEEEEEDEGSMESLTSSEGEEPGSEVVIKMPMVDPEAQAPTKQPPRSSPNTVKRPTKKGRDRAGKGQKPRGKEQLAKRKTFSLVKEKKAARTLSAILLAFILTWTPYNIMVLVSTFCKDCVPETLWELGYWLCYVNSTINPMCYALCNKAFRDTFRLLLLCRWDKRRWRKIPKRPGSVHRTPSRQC
# CHO-K1 Ca PAM: nonselective activator or artifact in parental CHO-K1 calcium assay. ATP EC20, Fluo-8 calcium fluorescence; 0% at ATP EC20, 100% at ATP max. activation, % at 3 µM. 360,000 compounds, 0.02% hits. AID 602247;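 active = activation above the run cutoff, the mean activation of all test compounds plus 3 SD, cut at about 40% in these data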;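 also: peak over basal fluorescence ratio in a 140 s read after ATP addition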
# CHRM1 agonist: activates human CHRM1 receptor. P11229. CHO-K1 hM1, Fluo-8 calcium fluorescence, agonist mode; 0% DMSO, 100% acetylcholine EC100. activation, % at 3 µM. 360,000 compounds, 0.33% hits;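 active = activation above the run's mean compound activation plus 3 SD, cut at about 16% in these data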;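 also: peak over basal fluorescence ratio within a 140 s kinetic read after compound addition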
# CHO-K1 Ca antag: M1 antagonist counterscreen hit in parental CHO-K1 cells | ATP-induced calcium, Fluo-8 fluorescence | inhibition, % at 3 µM | AID 602250 | 360,000 compounds, 0.6% hits;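 active = inhibition above a per-plate cutoff, the plate's mean sample inhibition plus 3 SD, cut at about 24% in these data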
# M1 antag: blocks human M1 muscarinic receptor. P11229. CHO-K1 hM1, Fluo-8 calcium fluorescence, ACh EC80 antagonist. inhibition, % at 3 µM. 360,000 compounds, 1.3% hits;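 active = percent inhibition above its own plate's cutoff, namely the mean of that plate's compound wells plus 3 SD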;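 also: peak over basal fluorescence ratio during 140 s after agonist addition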
# M1 ag parental: nonselective activator or artifact in parental CHO-K1 cells | 360,000 compounds, 0.48% hits | Fluo-8 calcium fluorescence; scaled to maximal ATP response, vehicle zero | AID 602248 | activation, % at 3 µM; in the data active = activation above about 15%;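 also: untransfected CHO-K1 host cells lacking M1 receptor as counterscreen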
# A number is an active result; i = inactive.
SMILES,CHRM1 PAM,CHO-K1 Ca PAM,CHRM1 agonist,CHO-K1 Ca antag,M1 antag,M1 ag parental
Cc1ccc(NC(=S)NC(=O)c2ccc(-c3ccc(Cl)cc3)o2)c(O)c1,i,i,i,i,i,i
CC1CCCN(C(=O)COC(=O)c2cc(-c3cccs3)nn2-c2ccccc2)C1 (stereo not drawn),i,i,i,i,46,i
O=C(C1CCC(CNc2nc(=S)[nH]c3ccccc23)CC1)N1CCN(c2ccc(F)cc2)CC1 (stereo not drawn),i,i,i,i,32.6,i
COC(=O)c1ccc(CN2CCCCC2)cc1,i,i,27,i,i,i
CCN(CCCC(=O)c1ccc(F)cc1)CCc1ccccc1,i,i,i,i,59.1,i
COc1ccc(N2CCN(CC(=O)c3c[nH]c4ccccc34)CC2)cc1,i,i,i,24,i,i
COc1ccc(S(=O)(=O)N2CCOCC2)cc1NC(=O)CN1CCCc2ccccc21,i,i,i,i,i,i
CC(C)CCCC(C)NC(=O)c1cc(S(=O)(=O)N2CCCCC2)ccc1N1CCOCC1 (stereo not drawn),i,i,i,i,i,i
C=C1SC(Nc2c(C)cccc2C)=NC12CCCCC2,i,i,i,i,66,i
O=[N+]([O-])c1ccc(NC(=S)NCc2ccncc2)cc1,i,i,i,i,i,i
O=C(Nc1cccc(Cl)c1)Nc1nc(-c2ccc(Cl)cc2)cs1,i,i,i,i,30,i
CCn1cc(S(=O)(=O)CC(=O)Nc2cc(C)on2)c2ccccc21,i,i,i,i,i,i
S=C(NCc1ccccc1)Nc1ccc(Cl)cc1,i,i,i,i,i,i
COc1ccc(C2c3[nH]c4ccccc4c3C[C@H]3C(=O)N(c4ccccc4C(=O)N4CCC(C(=O)O)CC4)C(=O)N23)cc1 (stereo partly drawn),i,i,i,i,i,i
Cc1ccccc1OCC(=O)Nc1ccc(N2CCN(C)CC2)c(Cl)c1,i,i,i,i,45,i
COc1ccc(CCNC(=O)c2nnn(CC(=O)Nc3cccc(F)c3)c2N)cc1OC,i,i,i,i,i,i
COc1cc2ccccc2cc1C(=O)N1CCCCC1,i,i,i,i,i,i
Cc1c(Cl)c([N+](=O)[O-])nn1CC(=O)Nc1c(C)n(C)n(-c2ccccc2)c1=O,i,i,i,i,28,i
CCCN1CCN(CCCNC(=O)c2ccc3c(Cl)c4c(nc3c2)CCCC4)CC1,i,i,i,i,34.4,i
CCCCn1c(/N=C/c2ccc(N(C)C)cc2)nc2ccccc21,21,i,i,i,i,i
CCN(c1cccc(C(F)(F)F)c1)S(=O)(=O)c1ccc2c(c1)CCN2C(=O)C1CC1,i,i,i,i,33.0,i
Cc1ccc2c(c1)C(=O)N1[C@H]3c4cc(C)ccc4OC[C@@H]3[C@H](c3ccccc3)[C@]1(C)C(=O)N2,i,i,i,i,48,i
Cc1onc(-c2ccccc2)c1C(=O)NC(=S)NNC(=O)c1ccco1,i,i,17.0,i,i,18.4
Cc1c(OCC(=O)C(C)(C)C)ccc2c(-c3ccccc3)cc(=O)oc12,i,i,i,i,i,i
COc1ccc(-c2ccc(SCC(=O)Nc3nccs3)nn2)cc1OC,i,i,i,i,35,i
SMILES,CHRM1 PAM,CHO-K1 Ca PAM,CHRM1 agonist,CHO-K1 Ca antag,M1 antag,M1 ag parental
CCn1nc(C(=O)Nc2ccccc2N2CCCC2)c2ccccc2c1=O,i,i,i,i,i,17
COc1ccc(C(CNC(=O)c2ccc(Cl)c(NC(=O)c3cccs3)c2)N2CCCC2)cc1 (stereo not drawn),i,i,i,i,46.4,i
O=C(O)c1ccc(CSc2nc3ccc(NC(=O)c4ccccc4C(=O)O)cc3s2)cc1,i,i,i,i,i,i
COc1cc(C(=O)Nc2ccc(Oc3ncnc4sc(-c5ccccc5)cc34)cc2)cc(OC)c1OC,i,i,i,i,i,i
COc1ccc(-c2nnc(NC(=O)C(C)C)s2)c(OC)c1,i,i,i,i,39,i
N#Cc1cccc(NC(=O)CSc2ccc3c4c(cccc24)C(=O)c2ccccc2-3)c1,i,i,44,i,32,i
COc1cc(CC(=O)OCC(=O)NCCc2ccc(S(N)(=O)=O)cc2)cc(OC)c1OC,i,i,i,i,i,i
O=S(=O)(c1ccccc1)N1CCC(O)(CSc2ccccc2)CC1,i,i,i,i,i,i
CN(C(=O)COC(=O)COc1ccc(Cl)cc1Cl)c1c(N)n(Cc2ccccc2)c(=O)[nH]c1=O,i,i,i,i,i,i
CCCCN(CCCC)/C(N)=N/c1nc(C)cc(C)n1,i,i,i,i,i,i
CC(C)Cn1c(N)c(C(=O)COC(=O)C2Cc3ccccc3CN2S(C)(=O)=O)c(=O)n(C)c1=O (stereo not drawn),i,i,i,i,i,i
CCCN1C(=O)/C(=C/c2c(NCCCOCC)nc3c(C)cccn3c2=O)SC1=S,i,i,i,i,i,i
CC(C)N(CCNC(=O)C1CCCN(c2ncnc3c2nc2n3CCCCC2)C1)Cc1ccccc1 (stereo not drawn),i,i,i,i,38.0,i
O=C(NCC1CCCO1)c1ccc2c(c1)N(Cc1ccccc1)CCS2 (stereo not drawn),i,i,i,i,i,i
O=C(N/C=C/c1ccccc1)c1ccccc1,i,i,i,i,i,i
CCCCNC(=O)c1ccc2nc(CC)c(N(C)Cc3ccc(OC)cc3)n2c1,i,i,i,i,i,i
Cc1cccc(N2CCN(C(=O)C3CCN(S(=O)(=O)c4cccc5nsnc45)CC3)CC2C)c1 (stereo not drawn),i,i,i,i,25,i
Cc1ccc(S(=O)(=O)NCCCNc2ccc([N+](=O)[O-])cc2)cc1,i,i,i,i,i,20.6
COC(=O)c1cc(C(=O)OCC(=O)N2CCCCC2)cc([N+](=O)[O-])c1,i,i,i,i,i,i
O=C(CSc1nnc(Cn2nnc3ccccc32)o1)N(Cc1ccc(Cl)cc1)c1ccccc1,i,i,i,i,20.1,i
Cc1cc(-c2nnc(SCC(=O)Nc3ccccc3C(F)(F)F)o2)c(C)n1-c1ccccc1,i,i,17.0,i,i,i
Cc1c(N=Cc2nc3ccccc3[nH]2)c(=O)n(-c2ccccc2)n1C,i,i,i,31,i,i
CCOC(=O)C1CCCN(Cc2nc(N)nc(Nc3ccccc3)n2)C1 (stereo not drawn),i,i,31.3,i,i,i
O=C(CNS(=O)(=O)c1ccc(Br)s1)NCc1ccc(F)cc1,i,i,i,i,i,i
CCn1ncc(CN2CCCC(C(=O)Nc3cccc(-c4cc5ccccc5[nH]4)c3)C2)c1C (stereo not drawn),i,i,i,i,25,i
O=C(CSc1ccc(Cl)cc1)NC1CCCC1,i,i,i,i,i,i
CCOC(=O)c1c2n(c3c(NCc4ccccc4)ncnc13)CCCC2,i,i,i,24,i,i
COc1cc(OC)c(N(C)S(=O)(=O)c2cccc(C(=O)OCC(=O)N(C)C3CCCCC3)c2)cc1Cl,i,i,i,i,i,i

# Bioassay records: PubChem BioAssay, The Scripps Research Institute Molecular Screening Center
